Each structure is given as a SMILES string. Active and inactive are the calls of the source. The calls were made as follows: active = hit-call score of the fitted dose curve at least 0.9, where 1 is the maximum; inactive = score below 0.9.

This experiment in a line: CCTE_Shafer_MEA_dev_firing_rate_mean: CCTE's Neural Network Formation Assay for Mean Firing Rate, Shafer Lab (AID 2284031).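 As to AC50: curve fitted for loss of firing so AC50 reflects decreased mean firing rate.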 Here is the method:
CCTE_Shafer_MEA_dev assay is conducted using Axion Biosystems 48 well microelectrode array (MEA) plates and Maestro recording system. Each well of the MEA plate contains a grid of 16 microelectrodes embedded in the culture surface. Electrically active cells, such as neurons, can be cultured over the electrodes, and electrical activity in these cells can be recorded extracellularly. The spontaneous firing of neurons is captured from each electrode on a microsecond timescale providing both temporally and spatially precise data. […] The CCTE_Shafer_MEA_dev assay uses primary cultures of rat cortical neurons. Recordings are made on days post-plating 5, 7, 9 and 12. As these cultures mature over time, neural networks develop functional activity and form cohesive networks in which electrical activity can be highly coordinated. CCTE_Shafer_MEA_dev_firing_rate_mean is 1 of 19 assay components of the CCTE_Shafer_MEA_dev assay. It measures the frequency of spikes (action potential firings) as the total number of spikes divided by the length of the recording in a microelectrode array (MEA) using Axion Biosystems Maestro 768 channel amplifier with the AxIS adaptive spike detector. The firing rate is averaged across the active electrodes to report a well-mean value. To collapse across multiple recordings made on days post-plating 5, 7, 9 and 12, the trapezoidal area-under-the-curve of the component is calculated.Data from the assay component CCTE_Shafer_MEA_dev_firing_rate_mean was analyzed into 1 assay endpoint. This assay endpoint, CCTE_Shafer_MEA_dev_firing_rate_mean, was analyzed in the negative analysis fitting direction relative to DMSO as the negative control and baseline of activity. Using a type of functional reporter, gain or loss-of-signal activity can be used to understand electrical activity.
On the day prior to culture, each well was coated thoroughly with 150 uL of 0.05% polyethyleneimine (PEI, Sigma Cat P3143) in 50 mM HEPES (Sigma Cat H7523) at a pH of 8. The plate was incubated at 37C for one hour. PEI was rinsed out with 500 uL of sterile water three times. Plates were stored at 4C until the day of culture. This culture was plated at a seeding density of 1.5 x 10^5 cells/well on a 48-well MEA plate, prepared as described above. Cells were administered via a 25 uL media/laminin ([…]; Sigma Cat L2020-1MG) drop directly onto the microelectrode array, as adding the cells with the laminin results in better attachment than pre-coating with laminin. After 2 hours, an additional 475 uL of cortical media was added and the cells returned to the incubator. Exposure starts at day 0 of plating and is continued over twelve days of network development until the experiment is terminated. Cells are fed with fresh medium on DIV 5 and 9, following the recordings on those days. The entire volume of media in the well is exchanged and any vehicle or compound treatment is renewed. Complete details are found in OP-NHEERL/ISTD/SBB/TJS/2015-03-r0 (available on request, email shafer.tim@epa.gov). Measurement of the electrical activity is non-invasive, and recordings can be made from the same plate over multiple different days of the culture. In cortical neurons, this allows for the measurement of extracellular action potentials over the period during which networks form in the MEA plate.
For `OB(O)O`, the call was inactive.
Regarding `Oc1ccc(C(c2ccc(O)cc2)C(Cl)(Cl)Cl)cc1`, the outcome was inactive.
Same read-out and setting: the result for `CCCCOCCOCCOCc1cc2c(cc1CCC)OCO2` reads “inactive”.
The AC50 is the concentration giving half of the maximal activity seen. Turning to `Cc1nn(C)c(Oc2ccccc2)c1C=NOCc1ccc(C(=O)OC(C)(C)C)cc1`, the AC50 was 4.42 nM (active).
With `CCCN(CCC)C(=O)SCC`, the call was inactive.
For `C#CCOC(=O)[C@@H](C)Oc1ccc(Oc2ncc(Cl)cc2F)cc1`, the call was inactive.
`CCN(CC)C(=O)c1cccc(C)c1`: the molecule was classed as inactive.
The same measure, in the same setting: the entry for `CC(C)(c1ccc(O)cc1)c1ccc(O)cc1` is “inactive”.
As for `COCCO`, the result was inactive.
With `CC1(C)C(C=C(Cl)Cl)C1C(=O)OCc1cccc(Oc2ccccc2)c1` (stereo not given), the molecule was classed as inactive.
On the same count and under the same terms, the entry for `S=C(S)NCCNC(=S)S.[Mn+2].[S-]C([S-])=NCCN=C([S-])[S-].[Zn+2]` is “inactive”; for `S=C([S-])NCCNC(=S)[S-].[Mn+2]` it is “inactive”; for `CCCCC(CC)CN1C(=O)C2C3C=CC(C3)C2C1=O` (stereo not given) it is “inactive”.
As to `O=C(O)c1ccccc1`, the call was inactive.
As for `CSC(=O)c1cccc2nnsc12`, the molecule was classed as inactive.
